Laboratory results taken from ChEMBL document CHEMBL1157539, “Thousands of chemical starting points for antimalarial lead identification” (Nature, 2010).

Test system: Plasmodium falciparum
Experiment: GSK_TCMDC: Inhibition of Plasmodium falciparum 3D7 in whole red blood cells, using parasite LDH activity as an index of growth. Test compounds present at 2uM
Assay type: functional

SMILES | Inhibition [%]
CN(C)CCNCc1nc(-c2ccc3c(Nc4ccc(Oc5ccccc5)cc4)ccnc3c2)cs1 | 100
CC(=O)CC(=O)N1CCN(c2ccccc2)CC1 | 85
CCOC(=O)c1ccc(NC(=O)N(Cc2ccc(-c3ccc(CN4CCNCC4)cc3)cc2)Cc2cccnc2)cc1.O=C(O)C(F)(F)F | 94
Cc1noc(C)c1-c1cccc(CNCc2ccc(-c3ccc(-c4nc5cc(F)ccc5[nH]4)s3)cc2)c1.O=C(O)C(F)(F)F | 100
O=C(/C=C/c1ccc(Cl)c(Cl)c1)NCCCCCN1CCCN(C(=O)Nc2cc(Cl)nc(Cl)c2)CC1 | 100
CCCCNC(=O)c1[nH]c2c(NC(=O)COc3ccccc3)cccc2c1-c1cccc(NC(=O)C(N)CO)c1 (stereo not given) | 87
O=C(Nc1ccc(-c2cccc(-c3nc4ccccc4[nH]3)c2)cc1)NC1CC1c1ccccc1 (stereo not given) | 84
Clc1cc(Nc2ccnc3ccc(Br)cc23)ccc1Oc1ccc2ccccc2c1Cl | 100
O=C(Nc1ccc2c(c1)CCC2)N[C@H]1CCN(Cc2ccc(OCCCN3CCCCC3)cc2)C1 | 96
Cc1cccc2nc(-c3ccc(-c4cccc(CN5CCC(N)C5)c4)s3)[nH]c12.O=C(O)C(F)(F)F (stereo not given) | 95
CC(C)C[C@H](Nc1ccnc(NCC2CCCCC2)n1)C(=O)NCCOc1ccccc1.O=C(O)C(F)(F)F | 89
Cc1cccc2nc(-c3ccc(-c4cccc(NC(=O)c5cnccc5C(F)(F)F)c4)cc3)[nH]c12 | 84
Cl.O=c1cc(NCCCNCc2cc3c(Cl)cccc3s2)[nH]c2ccccc12 | 100
O=CO.c1ccc(-c2ccc(CNCCCNc3nc4ccccc4[nH]3)cc2)cc1 | 95
Cl.c1ccc2c(Nc3ccc(Cc4ccc(Nc5c6ccccc6nc6ccccc56)cc4)cc3)c3ccccc3nc2c1 | 100
COc1ccc2ncc(F)c(CCN3CC[C@@H](CNCc4cc(C)c5c(c4)OCCO5)C3)c2n1.Cl | 98
O=C(NCC1CCN(Cc2cccc(C(F)(F)F)c2)C1)c1cc(-c2cccc(Cl)c2)cs1.O=C(O)C(F)(F)F (stereo not given) | 93
CCCCNc1ccc(C(=O)NC2CCN(C[C@H](O)c3ccnc4ccc(OC)cc34)CC2)cc1 | 90
NC1CCN(Cc2cccc(-c3ccc(-c4nc5ccccc5[nH]4)cc3)c2)C1.O=C(O)C(F)(F)F (stereo not given) | 100
Cl.O=c1cc(NCCCNCc2sc(Br)nc2Br)[nH]c2ccccc12 | 92

SMILES | Inhibition [%]
O=[N+]([O-])c1ccc(Nc2nc(N/N=C/c3cc(Cl)cc(Cl)c3O)nc(Nc3ccccc3)n2)cc1 | 100
C[C@H](NC(=O)c1c(CN2CCC(NC(=O)CC(C)(C)C)CC2)c(-c2cccs2)nc2ccccc12)C1CCCCC1 | 91
CCOc1cc(Cc2cnc(N)nc2N)cc(OC)c1OC | 90
CN1CCC(C(=O)Nc2ccc(-c3ccc(-c4nc5ccccc5[nH]4)cc3)cc2)CC1 | 100
CCOC(=O)c1ccc(NC(=O)Nc2cccc(-c3ccc(-c4nc5cccc(C)c5[nH]4)s3)c2)cc1 | 100
COc1ccc(-c2ccc(NC(=O)c3ccc(C#N)cc3)cc2)cc1CN(C)CCN(C)C.O=C(O)C(F)(F)F | 96
Cc1cccc2nc(-c3ccc(-c4ccc(CN5CCCCC5CO)cc4)cc3)[nH]c12.O=C(O)C(F)(F)F (stereo not given) | 100
Cc1cc(N[C@@H](Cc2ccccc2)C(=O)NCCOc2ccccc2)nc(NCCc2cccs2)n1.O=C(O)C(F)(F)F | 95
Cc1ccc(C)c(C2CCN(CCCCNC(=O)c3ccc(NC(=O)c4ccc(Cl)cc4)cc3)CC2)c1 | 94
CCCc1cc(Cc2cnc(N)nc2N)cc2c1OC(C)C2C.Cl (stereo not given) | 98
COc1cc(C=NN=c2cc(C)[nH]c3ccccc23)cc(OC)c1OC | 100
O=C(O)c1cccc2c(-c3ccncc3)cccc12 | 97
O=C(N1CCN(c2ccnc3cc4c(cc23)N(Cc2ccccc2)CC4)CC1)C(F)(F)F | 100
Fc1ccc2[nH]c(-c3ccc(-c4cccc(CN5CCN(c6ccncc6)CC5)c4)cc3)nc2c1.O=C(O)C(F)(F)F | 100
Cc1cc(CN2CC[C@H](NC(=O)c3ccc(Cl)c(Cl)c3)C2)ccc1OCCN1CCNCC1.O=C(O)C(F)(F)F | 94
O=S(=O)(Nc1ccc(CCN2CCC(N3CCCCC3)CC2)cc1)c1cccc2cccnc12 | 100
Cl.O=C(CNC1=NCCN1)Nc1ccc(NC(=O)Nc2ccc(NC(=O)CNC3=NCCN3)cc2)cc1 | 90
CC(=O)O.CCc1cc2c(cc1CC)CC(NC[C@@H](O)c1ccc(O)c3[nH]c(=O)ccc13)C2 | 100
COCCNCc1cccc(-c2ccc3c(Nc4ccc(F)cc4Cl)ccnc3c2)c1 | 100
CCCCCCC(N)c1ccc(OCCCOc2ccc(C(N)CCCCCC)cc2)cc1.Cl (stereo not given) | 88
